# Source: PubChem BioAssay
# This is a sample that favours compounds with a hit; in the whole collection about 2.9% have one here.
# D3 ag = qHTS of D3 Dopamine Receptor Agonist: qHTS; 410,000 tested, 0.58% active; D(3) dopamine receptor (Homo sapiens), P35462; D3R DiscoveRx beta-arrestin cells, luminescence, 90 min; max activation, %; AID 652048, 2013; in the data active = max activation above about 30%; note: 0% is about no effect
# Target sequence (P35462 whole entry, looked up): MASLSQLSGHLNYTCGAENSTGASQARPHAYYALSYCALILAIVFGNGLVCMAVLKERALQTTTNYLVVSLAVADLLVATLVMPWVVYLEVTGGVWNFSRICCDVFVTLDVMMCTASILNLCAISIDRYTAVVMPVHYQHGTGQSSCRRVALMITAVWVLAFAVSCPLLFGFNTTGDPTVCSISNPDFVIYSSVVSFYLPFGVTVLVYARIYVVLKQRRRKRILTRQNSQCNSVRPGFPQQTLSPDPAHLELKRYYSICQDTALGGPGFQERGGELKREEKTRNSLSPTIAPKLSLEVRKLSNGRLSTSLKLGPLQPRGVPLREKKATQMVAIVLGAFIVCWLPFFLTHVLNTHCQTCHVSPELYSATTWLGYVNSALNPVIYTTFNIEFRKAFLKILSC
#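 Cells at 1500/well, incubated overnight, then treated with pinned compounds (dopamine as control) for 90 min at 37 degrees C. DiscoveRx reagent added for 30 - 60 minutes at room temperature; luminescence read.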
# Integrin act MD = qHTS for Activators of Integrin-Mediated Alleviation for Muscular Dystrophy; alpha7betagal myoblasts, beta-gal FDG fluorescence, 48 h; Potency, µM (doses to about 38.3 µM), inactives show at the top dose activation, usual class: activators; 350,000 tested, 0.064% active; active = well fitted activation curve with a large enough effect; inconclusive = small, poorly fitted or top-dose-only effect; inactive = no such curve, though single readings can be large or run the other way;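 note: potency is the fitted concentration of half-maximal effect; 100% = response of the positive control SU9516; nearly all actives have a fitted effect of over 60% in size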
#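 alpha7betagal+/- myoblasts (passage 13, 250/well) treated 48 h at 37C with compounds at 1:260 dilution of DMSO stock. Lysed, then beta-galactosidase activity read as FDG fluorescence (ex 480/em 540) after 30 min, with pre-read for autofluorescence.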
# D3 antag = qHTS of D3 Dopamine Receptor Antagonist: qHTS; AID 652054, 2013; 360,000 tested, 2.5% active; D3R cells, DiscoveRx beta-arrestin luminescence, antagonist mode; hits give low values; max response, negative = inhibition, %; D(3) dopamine receptor (Homo sapiens), P35462; in the data active = max response below about -50%; inconclusive = no clear call, values can overlap the other calls; note: % is set by controls: 0 for no effect and ±100 for the full control effect
#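 Cells expressing the human receptor were seeded at 1500 cells/well, incubated overnight at 37 degrees C in 5% CO2, then exposed to library compounds with dopamine controls for 90 minutes at 37 degrees C before luminescent detection.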
# The depositor's hits bear a star; ? = inconclusive; · = no result given; [ ] = another dose, or the depositor's remark.
SMILES,D3 ag,Integrin act MD,D3 antag
COc1cccc(C(=O)Nc2ccc(C(=O)c3ccccc3)cc2)c1,3,0%,1
Cc1ccc(C(=O)c2coc3ccc(OCC(=O)O)cc23)cc1,-5,15%,-61*
CCC[N+]1(CC#CC(O)(c2ccccc2)C2CCCCC2)CCCCC1 (stereo unspecified),-45,-11%,-54*
CC(C)n1c(NCc2nc3ccccc3n2C)nc2ccccc21,-11,-15%,-93*
O=C(NCCCSc1ccccc1)c1ccc(=O)[nH]c1,-9,3%,-19
Cc1ccc(S(=O)(=O)Nc2ccc3nc(C)oc3c2)cc1,-6,24%,6
CC(O)(c1ccccc1)c1nc(-c2ccc(Cl)cc2)cs1 (stereo unspecified),-16,·,-15
COc1ccc(OCC(=O)NNC(=O)C2CCN(c3ncnc4sc(C)c(C)c34)CC2)cc1,2,-4%,4
O=C(NCCN1CCCCC1)Nc1ccc(Br)cc1,-13,-13%,-54*
CC1CCN(C(=O)c2[nH]c(C(F)(F)F)nc2-c2ccccc2)CC1,8,·,-69*
Cc1ccc(-c2[nH]c3cc(C(=O)NCCCn4ccnc4)ccc3c(=O)c2O)cc1,7,-9%,-64*
COc1ccc(S(=O)(=O)Nc2cc3c4c(c2)CCC(=O)N4CCC3)cc1C,-8,-34%,-1
COc1ccc(/C=C(/NC(=O)c2ccco2)C(=O)NCCc2ccccc2)cc1,0,-16%,3
CCCN1CCN(C(=O)Nc2ccc(OCC)cc2)CC1,0,3%,2
CC12CCC(C/C1=N\N=C1\NC(=O)/C(=C\c3cccc(Br)c3)S1)C2(C)C (stereo unspecified),2,-16%,9
Cc1ccc(C(c2nnnn2CCC(C)C)N2CCN(C)CC2)cc1 (stereo unspecified),-1,2%,-67*
CN1CCN(c2nc(Nc3ccccc3)nc(N)c2[N+](=O)[O-])CC1,-39,-2%,-67*
O=C(O)CCc1ccc(-c2ccccc2)n1NC(=O)c1cccs1,-9,-2%,-3
COc1ccccc1-c1noc(CCC(=O)Nc2cc(C(F)(F)F)ccc2Cl)n1,30*,-15%,-10
COc1cccc(C2C(C(=O)c3cccs3)=C(O)C(=O)N2c2cc(C)on2)c1 (stereo unspecified),10,6%,-55*
CCOC(=O)C1CCCN(CCC(=O)Nc2ccc(C)c(C)c2)C1 (stereo unspecified),-10,-14%,?
CCCn1c(SCC(=O)Nc2ccc(Cl)cc2)n[nH]c1=O,-4,-4%,-14
O=C1c2cccc3cccc(c23)C(=O)N1CC1CCN(CC(O)COc2ccc3ccccc3c2)CC1 (stereo unspecified),-16,-69%,?
Cc1ccc(NC(=S)NNc2ncc(C(F)(F)F)cc2Cl)cc1,-36,-25%,-68*
COCCNC(=O)c1onc(CSc2ccc(F)c(F)c2)c1C(=O)NCCOC,30*,9%,0
SMILES,D3 ag,Integrin act MD,D3 antag
CCOC(=O)N1CCN(S(=O)(=O)c2ccc(C(=O)Nc3nnc(C)o3)cc2)CC1,-17,3%,-51*
O=C(Nc1ccc(N2CCOCC2)c(Cl)c1)c1ccc(F)cc1,-5,4%,19
Cn1c(N)c(C(=O)COC(=O)c2ccccc2C(=O)c2ccccc2)c(=O)n(C)c1=O,0,8%,-13
COCCCNCCOCCOc1ccc(C)cc1[N+](=O)[O-],-4,-16%,-54*
COc1ccccc1CNCCS(=O)(=O)NCc1ccccc1OC,-16,9%,?
Cc1cc(OCCOCCNC(C)C)cc(C)c1Cl,-12,-57%,-58*
CO[C@H]1CN(C)C(=O)c2ccc(NC(=O)C3CCC3)cc2OC[C@H](C)N(Cc2ccc(F)cc2)C[C@@H]1C,0,·,2
COc1ccc(C(=O)NCCCSC)cc1OC1CCN(C(C)C)CC1,8,-18%,24
O=C(O)C1CN(c2ncccc2[N+](=O)[O-])C1,-17,11%,7
Cc1ccc(-n2c(-c3ccco3)nc3c(cnn3-c3ccccc3C)c2=O)cc1,-11,5%,-22
CCNC(=O)c1cccc(NC(=O)CN2C(=O)NC3(CCCCC3)C2=O)c1,2,19%,10
Cc1noc(C)c1C(=O)NCCCc1ccccc1,-6,3%[7.66 µM],-25
O=C(Cn1c(=O)sc2ccc(Cl)cc21)N1CCN(CCO)CC1,8,·,·
O=C(NN1C(=O)C2C3c4ccccc4C(c4ccccc43)C2C1=O)C1CC1 (stereo unspecified),5,0%,3
O=C(CNC(=O)c1cccc(Br)c1)N/N=C/c1cc(Br)cc(Br)c1O,-30,0%,-71*
COc1ccccc1OCC(=O)Nc1c(C(=O)c2ccc(C)cc2)oc2ccccc12,1,·,·
O=C1C(Cc2ccccc2)Nc2ncnc(N3CCN(c4ccccc4)CC3)c2N1Cc1ccc(Cl)cc1 (stereo unspecified),-45,-35%,-128*
CCOC(=O)NN1C(=O)c2ccccc2NC1c1ccccc1F (stereo unspecified),-6,23%,-11
CN(Cc1ccc(OC(F)F)cc1)Cc1nc2c(Br)cc(Br)cc2c(=O)[nH]1,-14,10%,25
O=C(Cn1c(-c2cccs2)cc2cc(F)ccc21)NCCCN1CCN(c2ccccc2F)CC1,28,·,·
Cc1ccc(-n2nc(C)c(NC(=O)CCl)c2C)cc1C,-4,-61%,-8
Nc1nc(SCC(=O)N2CCN(c3ccc(F)cc3)CC2)n[nH]1,4,15%,-12
O=C(COC(=O)c1cccc(-n2cnnn2)c1)c1ccc(F)cc1,-7,-13%,8
N#C/C(=C\c1cc(O)c(O)c(O)c1)C(N)=O,4,9%,-27
COc1ccc(NC(=O)C(=O)NCCN2CCN(C(=O)c3ccc(C)cc3)CC2)cc1,-17,-18%,-70*
SMILES,D3 ag,Integrin act MD,D3 antag
COc1ccc2cc(C#N)c(Nc3cccc(F)c3)nc2c1,4,8%,-27
O=C(CCN1C(=O)/C(=C\c2cccs2)SC1=S)Nc1nccs1,13,-9%,-52*
Nc1nc(SCC(=O)Nc2ccc(F)cc2)[nH]c(=O)c1NC(=O)c1ccc(F)c(F)c1,2,?,7
COc1ccccc1OCc1cc(C(=O)N2CC3C[C@@H]4CC2C[C@H](C3)C4)no1,4,0%,27
Cc1cccc(NC(=O)CCN2CCCCC2)c1,-3,28%,17
Cc1ccccc1CNC(=O)c1ccc2nc(C(C)C)oc2c1,9,·,·
CC(=O)N1CCN(C(=O)c2[nH]c(C(F)(F)F)nc2-c2ccccc2)CC1,9,·,12
O=C(NCc1ccc(F)cc1)c1[nH]c(C(F)(F)F)nc1-c1ccccc1,8,·,-7
CCC1(C)Cc2ccccc2-c2nc(NN)[nH]c(=O)c21 (stereo unspecified),4,6%,25
